Giardia FBPA inh = qHTS Assay for Inhibitors of Fructose-1,6-bisphosphate Aldolase from Giardia Lamblia. A8B2U2. purified Giardia FBPA. Potency, µM (highest dose often 59.6 µM), actives largely listed as inhibitors. 290,000 tested, 0.71% active; further: nearly all actives have a fitted effect of over 55% in size
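40 nM FBPA preincubated 10 min at RT with compound (up to 57.5 uM final), then substrate plus GAPDH/TPI/NAD/arsenate coupling and diaphorase/resazurin added. Fluorescence read after 20 min at RT, 525/598 nm.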
Shiga toxin inh = A qHTS for Small Molecule Inhibitors of Shiga Toxin; Vero cells, Shiga toxin protein synthesis inhibition reporter; inhibition, % at 38.7 µM; 290,000 tested, 9.2% active; AID 2315, 2010; in the data active means inhibition mostly above about 28%, no sharp cut-off; inactive means mostly below about 43%
LmPK inh = qHTS Assay for Inhibitors of Leishmania Mexicana Pyruvate Kinase (LmPK); Q27686; purified LmPK, Kinase-Glo ATP luminescence, 1 h; Potency, µM (top dose mostly 57.5 µM), usual class: inhibitors; 290,000 tested, 0.37% active
Target sequence (Q27686 whole entry, looked up): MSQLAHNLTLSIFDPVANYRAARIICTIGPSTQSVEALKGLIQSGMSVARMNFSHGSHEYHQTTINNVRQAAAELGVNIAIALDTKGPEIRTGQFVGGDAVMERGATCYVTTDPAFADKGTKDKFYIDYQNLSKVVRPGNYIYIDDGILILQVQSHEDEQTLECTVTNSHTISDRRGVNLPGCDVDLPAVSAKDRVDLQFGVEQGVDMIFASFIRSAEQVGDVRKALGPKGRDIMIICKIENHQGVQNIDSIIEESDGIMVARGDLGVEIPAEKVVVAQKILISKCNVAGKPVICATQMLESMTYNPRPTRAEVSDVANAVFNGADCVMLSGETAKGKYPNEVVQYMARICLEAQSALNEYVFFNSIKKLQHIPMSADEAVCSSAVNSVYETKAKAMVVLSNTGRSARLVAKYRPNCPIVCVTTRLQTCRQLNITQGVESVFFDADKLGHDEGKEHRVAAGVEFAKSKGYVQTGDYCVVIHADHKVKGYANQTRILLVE
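Purified LmPK (0.1 nM) with 0.5 mM PEP and 0.1 mM ADP in imidazole buffer pH 7.2 with MgCl2/KCl, 1 h at room temperature. ATP formed was read by luciferase luminescence and normalized to no-enzyme and uninhibited controls.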
RE007 growth inh = qHTS Assay for Inhibitors of the HIV-1 protein Vpr; S. pombe RE007 Vpr strain, BacTiter-Glo ATP luminescence, 24 h; Potency, µM (titrated, usually from 92.2 µM), most hits filed as inhibitors; 360,000 tested, 0.21% active; AID 651644, 2012; active means well fitted falling curve with a large enough effect; inconclusive means small, poorly fitted or top-dose-only effect; inactive means no such curve, though single readings can be large or run the other way; further: nearly all actives have a fitted effect of over 50% in size
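Fission yeast RE007 carrying one integrated HIV-1 vpr copy, seeded at OD 0.01 in PMG+AL medium with 23 nL pinned compound. Grown 24 h at 30 degrees; viability read by BacTiter-Glo luminescence after 5 min.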
Tb PYK inh = qHTS of Trypanosoma Brucei Inhibitors. TbPYK enzyme, Kinase-Glo Plus ATP luminescence, 45 min. pyruvate kinase (Trypanosoma brucei), Q57TT1. Potency, µM (top dose mostly 76.8 µM), usual class: inhibitors. AID 624173, 2012. 410,000 tested, 0.12% active; further: nearly all actives have a fitted effect of over 50% in size
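Activity of T. brucei pyruvate kinase was followed by Kinase-Glo Plus luminescence after the enzyme reacted 45 min at room temperature with 130 uM ADP (final) and substrate. Test compounds were added before ADP at multiple concentrations.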
CHX counter = Cycloheximide Counterscreen for Small Molecule Inhibitors of Shiga Toxin. 300,000 tested, 12% active. cell reporter, cycloheximide protein synthesis inhibition counterscreen. max response, %; in the data active means max response mostly above about 13%, no sharp cut-off; inactive means mostly below about 14%; further: read at 38.3 µM for the half of the compounds with a filed dose
Large screens that a line does not name were inactive. Many of the other results were omitted from the sample, so hits are more common in it than they were. Unless noted, the call rests on the fitted dose curve; in most records, active means well fitted curve in the direction sought with a large enough effect; inconclusive means small, poorly fitted or top-dose-only effect, or another doubt; inactive means no such curve, though single readings can be large; an effect the other way counts as inactive or inconclusive.

Cc1ccccc1NC(=O)c1ocnc1C	none
Cc1ccc(-c2noc(CN3CCOCC3)n2)cc1	Shiga toxin inh 76.5, CHX counter 38.8 (no result: Giardia FBPA inh)
O=c1c2ccccc2nc(-c2ccco2)n1Cc1ccccc1	Shiga toxin inh 130.1, LmPK inh inconclusive, CHX counter 56.6
COc1cccc(-n2cc3c(=O)n(C)c(=O)n(C)c3c2)c1	CHX counter 24
O=C(Nc1ccc2ccccc2c1)c1ccccc1F	CHX counter 24
Cc1cccc(NC(=O)NCCOCCn2c(=O)oc3ccccc32)c1C	none (no result: Giardia FBPA inh, Shiga toxin inh, LmPK inh, RE007 growth inh, CHX counter)
CC(C)NC(=S)N/N=C/c1ccc(C(C)(C)C)cc1	RE007 growth inh inconclusive, CHX counter 21
CC(=O)Nc1nc(-c2ccc(Br)s2)cs1	Shiga toxin inh 63, CHX counter 25
Cc1ccc(-c2noc(CN3CCCCC3)n2)cc1	Shiga toxin inh 91.1, CHX counter 49.3
Cc1ccc(N(C(=O)Cc2cccs2)C(C(=O)NC2CCCCC2)c2ccccn2)cc1C (stereo unspecified)	Shiga toxin inh 32
CCCSC1=NC2(CCN(C(=O)NC3CCCCC3)CC2)N=C1c1ccc(C)cc1	none (no result: Giardia FBPA inh, Shiga toxin inh, LmPK inh, RE007 growth inh, CHX counter)
CCOC(=O)N1CCC(NC(=O)c2ccc(Cl)cc2)CC1	none
O=C(CC(c1cccs1)N1Cc2ccccc2C1=O)Nc1ccc(Cl)cc1 (stereo unspecified)	none (no result: Giardia FBPA inh, Shiga toxin inh, LmPK inh, RE007 growth inh, CHX counter)
O=C(CSCC(=O)Nc1cccc2ccccc12)Nc1cccc2ccccc12	none
Cc1ccc(-c2nn(-c3ccccc3)cc2C(=O)N2CCN(c3ccccn3)CC2)cc1	Shiga toxin inh 42.2
Cc1cccc(CNC(=O)c2ccc3oc(=O)n(Cc4ccccc4)c3c2)c1	none (no result: Giardia FBPA inh, Shiga toxin inh, LmPK inh, RE007 growth inh, CHX counter)
COc1ccc(N2C(=O)CC(N3CCN(c4ccccc4)CC3)C2=O)cc1 (stereo unspecified)	none
CC(C)CS(=O)(=O)C1=NSC2=NC(=O)/C(=C\c3ccc(OC(=O)c4ccco4)cc3)C(=N)N21	none (no result: Giardia FBPA inh)
CCC1=C2CC[C@H]3C(=O)N(CC)C(=O)[C@H]3[C@H]2[C@@]2(C)C(=O)N(CC(=O)OC)C(=O)N2C1=O	none (no result: Shiga toxin inh, LmPK inh, RE007 growth inh, Tb PYK inh, CHX counter)
CCCc1cc(=O)oc2cc(C)cc(OCC(=O)Nc3ccccn3)c12	CHX counter 20.1
FC(F)(F)c1nc(SCc2ccc(Cl)cc2Cl)n[nH]1	CHX counter 20
CCc1cccc(NC(=O)c2ccc(CN3C(=O)C(C)=C(c4ccc(OC)cc4)S3(=O)=O)cc2)c1	none (no result: Giardia FBPA inh, Shiga toxin inh, LmPK inh, RE007 growth inh, CHX counter)
Cc1ccc(C(=O)N/N=c2\sc3ccccc3n2C)cc1	CHX counter 20
Cc1cc(=O)oc2cc(NC(=O)c3ccccc3C(=O)O)ccc12	CHX counter 22
Cc1cc(C(=O)Nc2ccc(OCc3ccccc3)cc2)c(C)o1	Shiga toxin inh 81, LmPK inh 7.9µM, RE007 growth inh inconclusive, CHX counter 24
O=C(c1ccc(C#CC2(O)CCCCC2)cc1)N1CCN(Cc2ccccc2)CC1	none
CCOC(=O)C#CC(CCc1ccccc1)OS(N)(=O)=O (stereo unspecified)	none
Cc1nc2ccc(NC(=S)NCc3ccccc3)cc2nc1C	Giardia FBPA inh inconclusive, CHX counter 27
COC(=O)C1(C(=O)OC)Cc2conc2[C@H]1c1ccccc1	none (no result: Shiga toxin inh, LmPK inh, RE007 growth inh, Tb PYK inh, CHX counter)
C=CCn1c(-c2cc(Cl)ccc2OC)n[nH]c1=S	LmPK inh 13µM, Tb PYK inh inconclusive
COc1cc(NC(=O)c2ccc3c(c2)OCCO3)ccc1NC(=O)c1ccco1	Shiga toxin inh 39.2, CHX counter 18.9
O=C(NC1CCCCCC1)c1ccc(CS(=O)c2cccc(Cl)c2)o1 (stereo unspecified)	none (no result: Giardia FBPA inh, Shiga toxin inh, LmPK inh, RE007 growth inh, CHX counter)
CC(C)Nc1ncnc2c1cnn2-c1ccccc1	Shiga toxin inh 24, CHX counter 23
NNC(=O)CN1CCCc2ccccc21	Shiga toxin inh 92, CHX counter 69
COc1ccc(C2C(C(=O)NCc3ccccn3)CCC(=O)N2c2cc(OC)c(OC)c(OC)c2)cc1 (stereo unspecified)	Shiga toxin inh 94, CHX counter 40
C/C(CC(=O)N1CCN(C=O)CC1)=N\NC(=O)c1cc2ccccc2cc1O	Giardia FBPA inh inconclusive

Bioassay records: PubChem, National Center for Advancing Translational Sciences (NCATS)
